The source of these data is PubChem BioAssay (EPA / NIEHS).

The structures appear in SMILES notation. Results filed as inconclusive are left out. The source made the active and inactive calls. Rule for the calls, unless noted: active = hit-call score of the fitted dose curve at least 0.9, where 1 is the maximum; inactive = score below 0.9.

A word on the AC50: it is the concentration giving half of the maximal activity seen.

The target of assay [1] is Myc proto-oncogene protein (Homo sapiens) (UniProt P01106). Kind of assay: ATG_Myc_CIS: Attagene CIS-FACTORIAL HepG2 Assay for human Myelocytomatosis (Myc) Proto-Oncogene Transcription Factor (AID 2282990). As to conditions: HepG2, Attagene cis-reporter transcription factor activity; actives raise or lower the signal. The method, boiled down: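 After 24 h chemical treatment of HepG2 cells carrying multiplexed cis-regulated reporter constructs, reporter transcripts quantified by RT-PCR and capillary electrophoresis of fluorescent fragments. Gain or loss fitted against DMSO baseline.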

Assay [2] in a line: ATG_NF_kB_CIS: Attagene CIS-FACTORIAL HepG2 Assay for human Nuclear Factor Kappa B (NF-kB) (AID 2282991). Conditions: HepG2 Attagene cis-factorial NF-kB reporter mRNA; actives raise or lower the signal. In outline: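 Fluorescence of labelled RT-PCR products separated by capillary electrophoresis gives reporter mRNA levels from transfected HepG2 cells exposed 24 h; values are fitted in both directions relative to DMSO.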

The nature of assay [3]: ATG_NRF2_ARE_CIS: Attagene CIS-FACTORIAL HepG2 Assay for human Nuclear Factor Erythroid 2 Related Factor 2 (NFR2) response to Antioxidant Response Elements (ARE) (AID 2282992). Conditions: HepG2 Attagene ARE/NRF2 reporter, transcription factor activity; actives raise or lower the signal. In outline: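 Cis-factorial assay: transfected HepG2 reporter library, 24 h dosing, mRNA readout via RT-PCR/CE; DMSO-referenced bidirectional analysis.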

Assay [4] in a line: ATG_Oct_MLP_CIS: Attagene CIS-FACTORIAL HepG2 Assay for human Octamer-Binding Transcription Factor (Oct) (AID 2282993). As to conditions: HepG2 Attagene cis-factorial Oct reporter, mRNA; actives raise or lower the signal. The method, boiled down:
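HepG2 cells transiently transfected with cis-element-driven reporter transcription units (endogenous TF activity); 24 h compound exposure. Reporter mRNA quantified by RT-PCR, 6-FAM labelling, HpaI digestion and capillary electrophoresis; bidirectional fit versus DMSO baseline.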

Assay [5] in a line: BSK_3C_TissueFactor: BioMAP Diversity Plus: 3C Assay for Tissue Factor Biomarker Activity (AID 2282997). As to conditions: BioMAP 3C HUVEC, tissue factor biomarker readout; actives raise or lower the signal. In outline:
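Dosing of human umbilical vein endothelial cells preceded a 24 h incubation. Tissue Factor was then read by ELISA, with increases and decreases both scored relative to DMSO controls.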

Assay [6] is described as follows: BSK_3C_uPAR: BioMAP Diversity Plus: 3C Assay for Urokinase-type plasminogen activator receptor (uPAR) Biomarker Activity (AID 2282998). As to conditions: BioMAP 3C HUVEC, uPAR biomarker ELISA; actives raise or lower the signal. In outline: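 Primary human umbilical vein endothelial cells, 3C system; surface uPAR measured by ELISA 24 h after dosing. Cytotoxicity via SRB total protein in parallel cultures; bidirectional fit against DMSO.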
On the technique in general: ELISA stands for enzyme-linked immunosorbent assay.

Assay [7] can be described thus: BSK_3C_VCAM1: BioMAP Diversity Plus: 3C Assay for Vascular cell adhesion molecule 1 (VCAM1) Biomarker Activity (AID 2282999). Conditions: BioMAP 3C HUVEC, VCAM1 ELISA, cytokine-stimulated; actives raise or lower the signal. In outline:
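Endothelial cells from human umbilical vein are treated with test chemical. At 24 h, VCAM-1 is measured by ELISA, and responses in either direction are fitted relative to DMSO.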

Assay [8] can be described thus: BSK_4H_Eotaxin3: BioMAP Diversity Plus: 4H Assay for Eotaxin 3 Biomarker Activity (AID 2283000).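 Note: CCL26 protein level quantified by ELISA in parallel with SRB cytotoxicity check.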 As to conditions: primary human endothelial cells (HUVEC); actives raise or lower the signal. In outline:
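Human umbilical vein endothelial cells (BSK_4H system) dosed with test chemical; Eotaxin-3 (CCL26) measured by ELISA 24 h after dosing. Bidirectional curve fitting relative to DMSO negative control as baseline.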

The target of assay [9] is human Peroxisome Proliferator-activated Receptor alpha (PPARa), PPARA (gene 5465) (UniProt Q07869). Nature of the assay: ATG_PPARa_TRANS: Attagene TRANS-FACTORIAL HepG2 Assay for human Peroxisome Proliferator-activated Receptor alpha (PPARa) (AID 2283001; active = hit-call score of the fitted dose curve at least 0.9, where 1 is the maximum;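 for AC50: potency for gain of reporter signal over DMSO so agonist or activator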). In outline: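 Read-out is fluorescence of reporter cDNA fragments resolved by capillary electrophoresis after RT-PCR. Human HepG2 liver cells carried transfected PPARa-Gal4 chimera and GAL4-UAS reporter units, treated 24 h; activity scored as increase over DMSO.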

Read-out in assay [10]: Intercellular Adhesion Molecule 1 (ICAM1), ICAM1 (gene 3383)
Kind of assay: BSK_3C_ICAM1: BioMAP Diversity Plus: 3C Assay for Intercellular Adhesion Molecule 1 (ICAM1) Biomarker Activity (AID 2283003). As to conditions: primary human endothelial cells (HUVEC); actives raise or lower the signal. In outline: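 ICAM-1 levels measured by ELISA after HUVEC cultures in the 3C system had been dosed for 24 h. Gain or loss of signal relative to DMSO was fitted in both directions.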

A short description of assay [11]: BSK_3C_Proliferation: Cell Proliferation Assessment in the BioMAP Diversity Plus: 3C Assay (AID 2283006).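 For AC50: potency may reflect either rise or fall in cell number versus DMSO.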 Conditions: primary human endothelial cells (HUVEC). In outline:
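Read-out is total protein by SRB absorbance at 560 nm, taken as a proxy for relative cell number. Primary human umbilical vein endothelium cultured below confluence was dosed for 48 h, TCA-fixed and SRB-stained; curves were fitted bidirectionally versus DMSO.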

The target of assay [12] is Peroxisome proliferator-activated receptor gamma (Homo sapiens) (UniProt P37231). Nature of the assay: ATG_PPARg_TRANS: Attagene TRANS-FACTORIAL HepG2 Assay for human Peroxisome Proliferator-activated Receptor-gamma (PPARg) (AID 2283007; active = hit-call score of the fitted dose curve at least 0.9, where 1 is the maximum). The method, boiled down:
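Twenty-four hours after chemical dosing of transiently transfected HepG2 cells, isolated RNA was converted to cDNA, reporter sequences amplified and 6-FAM-labelled, then HpaI-digested and analysed by capillary electrophoresis. Signal increase against DMSO was fitted.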

Assay [13] has as its target Nuclear receptor subfamily 1 group I member 2 (Homo sapiens) (UniProt O75469). Kind of assay: ATG_PXR_TRANS: Attagene TRANS-FACTORIAL HepG2 Assay for human Pregnane X Receptor (PXR) (AID 2283008; active = hit-call score of the fitted dose curve at least 0.9, where 1 is the maximum). The method, boiled down: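 Fluorescence intensity of FAM-labelled, HpaI-digested reporter amplicons, separated by capillary electrophoresis, quantifies induction. HepG2 cells with PXR-Gal4 trans-reporter system were exposed 24 h; DMSO defines baseline.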

Assay [14] addresses human RAR-related Orphan Receptor gamma (RORg), RORC (gene 6097) (UniProt P51449). Nature of the assay: ATG_RORg_TRANS: Attagene TRANS-FACTORIAL HepG2 Assay for human RAR-related Orphan Receptor gamma (RORg) (AID 2283011; active = hit-call score of the fitted dose curve at least 0.9, where 1 is the maximum). The method, boiled down: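 Reporter transcripts from a transfected RORg-GAL4 chimera in HepG2 cells were quantified 24 h after dosing by RT-PCR, 6-FAM labelling, HpaI digestion and capillary electrophoresis; increases over DMSO baseline were fitted.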

Assay [15] has as its target human Retinoic Acid Receptor beta (RARb), RARB (gene 5915) (UniProt P10826). Kind of assay: ATG_RARb_TRANS: Attagene TRANS-FACTORIAL HepG2 Assay for human Retinoic Acid Receptor beta (AID 2283004; active = hit-call score of the fitted dose curve at least 0.9, where 1 is the maximum). The method, boiled down: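 Induction of reporter mRNA from a chimeric RARb-Gal4 construct was measured by RT-PCR, FAM labelling, HpaI digestion and capillary electrophoresis. Measurements followed 24 h compound treatment of transiently transfected human HepG2 liver cells, with DMSO as baseline.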

Assay [16] deals with Retinoic acid receptor alpha (Homo sapiens) (UniProt P10276). Kind of assay: ATG_RARa_TRANS: Attagene TRANS-FACTORIAL HepG2 Assay for human Retinoic Acid Receptor alpha (RARa) (AID 2283005; active = hit-call score of the fitted dose curve at least 0.9, where 1 is the maximum). The method, boiled down:
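Reporter transcripts, measured by RT-PCR with fluorescent labeling and capillary electrophoresis after 24 h dosing, reflect activity of an exogenous human RARa–GAL4 fusion in transiently transfected HepG2. Fitted for increase relative to DMSO.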

In assay [17] the target is human Retinoic Acid Receptor gamma (RARg), RARG (gene 5916) (UniProt P13631). Kind of assay: ATG_RARg_TRANS: Attagene TRANS-FACTORIAL HepG2 Assay for human Retinoic Acid Receptor gamma (RARg) (AID 2283009; active = hit-call score of the fitted dose curve at least 0.9, where 1 is the maximum). In outline: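 Transient transfection of HepG2 with multi-reporter constructs, then 24 h chemical treatment. Total RNA isolated, reverse-transcribed, PCR-amplified, fluorescently labelled and resolved by capillary electrophoresis; activity scored as mRNA induction versus DMSO.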

The target of assay [18] is Cellular tumor antigen p53 (Homo sapiens) (UniProt P04637). Nature of the assay: ATG_p53_CIS: Attagene CIS-FACTORIAL HepG2 Assay for human p53 Transcription Factor (AID 2282994). Conditions: HepG2 p53 cis-element reporter, Attagene mRNA; actives raise or lower the signal. The method, boiled down:
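Using HepG2 hepatoma cells carrying cis-acting multiplexed reporters, mRNA induction is detected after a 24 h exposure. Gain- and loss-of-signal responses are fitted relative to DMSO-treated cells.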

For assay [19], the target named is human RAR-related Orphan Receptor beta (RORb), RORB (gene 6096) (UniProt Q92753). Nature of the assay: ATG_RORb_TRANS: Attagene TRANS-FACTORIAL HepG2 Assay for human RAR-related Orphan Receptor beta (RORb) (AID 2283010; active = hit-call score of the fitted dose curve at least 0.9, where 1 is the maximum). The method, boiled down:
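Readout is reporter-gene mRNA induction, detected as fluorescence after RT-PCR and capillary electrophoresis, fitted for gain of signal against DMSO controls. Transiently transfected HepG2 liver cells carrying GAL4-UAS reporter constructs were treated for 24 hours.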

For assay [20], the target named is human Peroxisome Proliferator-activated Receptor delta (PPARd), PPARD (gene 5467) (UniProt Q03181). Nature of the assay: ATG_PPARd_TRANS: Attagene TRANS-FACTORIAL HepG2 Assay for human Peroxisome Proliferator-activated Receptor delta (PPARd) (AID 2283002; active = hit-call score of the fitted dose curve at least 0.9, where 1 is the maximum). The method, boiled down: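 Read-out is induced reporter mRNA, quantified by RT-PCR with fluorescent labelling and capillary electrophoresis after 24 h dosing. Cells are HepG2 transiently carrying multiple GAL4-UAS reporter units driven by exogenous NR-GAL4 chimeras; DMSO serves as baseline.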

Sequence of human Retinoic Acid Receptor gamma (RARg), RARG (gene 5916) (P13631 whole entry, looked up): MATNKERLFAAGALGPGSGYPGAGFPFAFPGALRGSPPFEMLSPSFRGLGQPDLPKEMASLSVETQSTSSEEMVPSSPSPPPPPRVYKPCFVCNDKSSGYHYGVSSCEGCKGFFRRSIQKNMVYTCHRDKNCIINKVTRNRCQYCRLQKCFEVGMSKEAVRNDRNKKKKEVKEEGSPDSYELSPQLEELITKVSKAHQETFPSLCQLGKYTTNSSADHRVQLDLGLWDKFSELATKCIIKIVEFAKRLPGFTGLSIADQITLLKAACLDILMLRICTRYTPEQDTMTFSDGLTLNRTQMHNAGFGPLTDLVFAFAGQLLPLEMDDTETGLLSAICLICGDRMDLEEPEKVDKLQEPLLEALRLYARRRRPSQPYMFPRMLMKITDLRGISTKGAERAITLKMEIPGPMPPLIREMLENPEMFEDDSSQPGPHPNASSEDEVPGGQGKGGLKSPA
Sequence of Retinoic acid receptor alpha (Homo sapiens) (P10276 whole entry, looked up, the tested form may be a part): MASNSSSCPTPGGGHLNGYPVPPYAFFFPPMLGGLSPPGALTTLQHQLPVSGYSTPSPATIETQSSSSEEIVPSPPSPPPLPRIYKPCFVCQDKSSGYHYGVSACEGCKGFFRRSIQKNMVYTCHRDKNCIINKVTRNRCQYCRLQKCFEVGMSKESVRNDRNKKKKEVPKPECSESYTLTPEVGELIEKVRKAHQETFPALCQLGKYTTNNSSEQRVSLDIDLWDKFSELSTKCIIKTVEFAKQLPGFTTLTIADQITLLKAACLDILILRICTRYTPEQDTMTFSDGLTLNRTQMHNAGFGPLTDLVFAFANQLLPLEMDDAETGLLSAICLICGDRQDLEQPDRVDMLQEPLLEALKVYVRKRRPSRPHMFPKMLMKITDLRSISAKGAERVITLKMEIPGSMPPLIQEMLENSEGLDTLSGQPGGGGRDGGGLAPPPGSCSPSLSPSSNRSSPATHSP
Sequence of human RAR-related Orphan Receptor beta (RORb), RORB (gene 6096) (Q92753 whole entry, looked up, the tested form may be a part): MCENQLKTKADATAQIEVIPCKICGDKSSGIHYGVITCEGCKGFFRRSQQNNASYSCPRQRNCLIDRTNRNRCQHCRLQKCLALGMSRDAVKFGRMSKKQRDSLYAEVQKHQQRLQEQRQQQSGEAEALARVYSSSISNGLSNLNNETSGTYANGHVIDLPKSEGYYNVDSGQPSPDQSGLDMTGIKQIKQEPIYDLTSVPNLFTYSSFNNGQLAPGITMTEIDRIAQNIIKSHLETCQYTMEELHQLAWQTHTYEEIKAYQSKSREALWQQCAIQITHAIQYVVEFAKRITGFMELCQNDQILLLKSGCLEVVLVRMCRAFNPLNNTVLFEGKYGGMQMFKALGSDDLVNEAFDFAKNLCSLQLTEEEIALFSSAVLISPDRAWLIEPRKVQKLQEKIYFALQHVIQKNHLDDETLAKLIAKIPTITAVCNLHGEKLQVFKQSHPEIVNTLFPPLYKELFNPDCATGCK
Sequence of human RAR-related Orphan Receptor gamma (RORg), RORC (gene 6097) (P51449 whole entry, looked up, the tested form may be a part): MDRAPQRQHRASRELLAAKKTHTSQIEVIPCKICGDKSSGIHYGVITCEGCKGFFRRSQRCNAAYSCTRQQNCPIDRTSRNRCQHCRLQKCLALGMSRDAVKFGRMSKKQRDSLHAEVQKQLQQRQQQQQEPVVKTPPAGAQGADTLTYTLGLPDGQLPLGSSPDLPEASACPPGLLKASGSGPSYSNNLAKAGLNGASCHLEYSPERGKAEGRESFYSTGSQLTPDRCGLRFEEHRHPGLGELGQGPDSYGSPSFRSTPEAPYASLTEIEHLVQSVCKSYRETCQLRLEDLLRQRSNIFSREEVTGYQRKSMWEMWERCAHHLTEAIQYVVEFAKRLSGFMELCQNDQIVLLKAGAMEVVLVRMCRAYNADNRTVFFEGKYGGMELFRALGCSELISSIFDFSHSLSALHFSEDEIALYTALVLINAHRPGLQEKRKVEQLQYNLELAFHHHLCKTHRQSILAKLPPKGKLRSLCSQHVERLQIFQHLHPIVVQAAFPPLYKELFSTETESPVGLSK
Sequence of human Retinoic Acid Receptor beta (RARb), RARB (gene 5915) (P10826 whole entry, looked up, the tested form may be a part): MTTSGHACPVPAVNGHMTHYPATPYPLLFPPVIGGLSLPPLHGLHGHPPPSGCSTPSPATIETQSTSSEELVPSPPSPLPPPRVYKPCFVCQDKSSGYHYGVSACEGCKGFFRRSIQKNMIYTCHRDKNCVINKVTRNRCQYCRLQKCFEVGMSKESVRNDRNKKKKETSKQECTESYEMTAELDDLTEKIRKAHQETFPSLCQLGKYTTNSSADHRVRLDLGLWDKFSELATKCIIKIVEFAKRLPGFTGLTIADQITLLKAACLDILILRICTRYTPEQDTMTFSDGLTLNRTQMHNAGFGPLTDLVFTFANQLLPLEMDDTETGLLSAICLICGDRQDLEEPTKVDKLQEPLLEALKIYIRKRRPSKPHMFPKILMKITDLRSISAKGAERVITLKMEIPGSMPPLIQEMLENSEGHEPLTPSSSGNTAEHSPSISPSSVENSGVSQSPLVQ
Sequence of Nuclear receptor subfamily 1 group I member 2 (Homo sapiens) (O75469 whole entry, looked up, the tested form may be a part): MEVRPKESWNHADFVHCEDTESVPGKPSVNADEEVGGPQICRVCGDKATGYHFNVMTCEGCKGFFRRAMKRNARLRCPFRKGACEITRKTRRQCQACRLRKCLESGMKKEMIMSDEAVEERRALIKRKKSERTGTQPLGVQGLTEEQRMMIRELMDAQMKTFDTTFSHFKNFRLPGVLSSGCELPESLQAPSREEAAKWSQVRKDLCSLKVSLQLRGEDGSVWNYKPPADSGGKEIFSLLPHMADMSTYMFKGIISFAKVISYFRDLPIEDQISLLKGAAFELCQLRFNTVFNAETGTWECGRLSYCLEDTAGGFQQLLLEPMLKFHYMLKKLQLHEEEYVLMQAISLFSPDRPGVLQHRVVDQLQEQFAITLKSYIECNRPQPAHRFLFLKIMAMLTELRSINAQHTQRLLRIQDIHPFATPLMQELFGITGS
Sequence of Myc proto-oncogene protein (Homo sapiens) (P01106 whole entry, looked up, the tested form may be a part): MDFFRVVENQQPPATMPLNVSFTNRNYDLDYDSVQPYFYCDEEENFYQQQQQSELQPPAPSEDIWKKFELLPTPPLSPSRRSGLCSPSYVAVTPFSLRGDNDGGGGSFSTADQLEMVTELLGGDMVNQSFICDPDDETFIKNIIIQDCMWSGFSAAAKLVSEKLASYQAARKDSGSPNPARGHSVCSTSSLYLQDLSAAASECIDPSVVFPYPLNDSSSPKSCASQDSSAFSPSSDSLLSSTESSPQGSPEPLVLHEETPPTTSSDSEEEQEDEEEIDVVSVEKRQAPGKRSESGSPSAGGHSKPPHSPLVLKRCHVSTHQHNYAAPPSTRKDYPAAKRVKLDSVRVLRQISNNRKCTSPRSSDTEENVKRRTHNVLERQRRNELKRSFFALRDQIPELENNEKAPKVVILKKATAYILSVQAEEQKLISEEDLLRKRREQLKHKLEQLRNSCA
Sequence of human Peroxisome Proliferator-activated Receptor alpha (PPARa), PPARA (gene 5465) (Q07869 whole entry, looked up, the tested form may be a part): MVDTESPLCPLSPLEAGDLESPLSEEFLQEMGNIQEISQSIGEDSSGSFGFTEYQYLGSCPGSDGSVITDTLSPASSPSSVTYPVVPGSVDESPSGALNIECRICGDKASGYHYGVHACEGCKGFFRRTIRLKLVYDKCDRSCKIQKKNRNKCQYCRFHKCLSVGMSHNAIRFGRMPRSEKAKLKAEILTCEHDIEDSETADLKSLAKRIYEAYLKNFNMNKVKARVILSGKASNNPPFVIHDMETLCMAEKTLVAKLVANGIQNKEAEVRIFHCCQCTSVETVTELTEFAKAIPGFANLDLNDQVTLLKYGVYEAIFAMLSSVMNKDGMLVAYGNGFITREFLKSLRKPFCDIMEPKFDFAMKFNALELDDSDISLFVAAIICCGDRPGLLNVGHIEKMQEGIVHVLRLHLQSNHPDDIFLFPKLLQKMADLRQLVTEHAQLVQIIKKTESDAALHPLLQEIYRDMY
Sequence of Peroxisome proliferator-activated receptor gamma (Homo sapiens) (P37231 whole entry, looked up): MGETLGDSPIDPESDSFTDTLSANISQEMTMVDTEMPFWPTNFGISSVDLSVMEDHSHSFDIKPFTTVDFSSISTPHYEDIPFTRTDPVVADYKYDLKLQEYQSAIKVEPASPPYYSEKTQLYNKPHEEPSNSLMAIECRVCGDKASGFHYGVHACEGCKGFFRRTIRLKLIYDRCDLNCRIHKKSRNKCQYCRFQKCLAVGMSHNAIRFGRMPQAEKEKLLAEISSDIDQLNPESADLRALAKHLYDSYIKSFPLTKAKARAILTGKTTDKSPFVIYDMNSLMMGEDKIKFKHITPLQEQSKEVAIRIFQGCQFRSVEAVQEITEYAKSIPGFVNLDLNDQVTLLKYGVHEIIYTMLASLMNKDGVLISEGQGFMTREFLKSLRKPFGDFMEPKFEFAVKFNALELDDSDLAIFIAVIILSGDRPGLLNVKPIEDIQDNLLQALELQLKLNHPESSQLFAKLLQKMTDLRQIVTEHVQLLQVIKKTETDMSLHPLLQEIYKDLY
Sequence of Cellular tumor antigen p53 (Homo sapiens) (P04637 whole entry, looked up): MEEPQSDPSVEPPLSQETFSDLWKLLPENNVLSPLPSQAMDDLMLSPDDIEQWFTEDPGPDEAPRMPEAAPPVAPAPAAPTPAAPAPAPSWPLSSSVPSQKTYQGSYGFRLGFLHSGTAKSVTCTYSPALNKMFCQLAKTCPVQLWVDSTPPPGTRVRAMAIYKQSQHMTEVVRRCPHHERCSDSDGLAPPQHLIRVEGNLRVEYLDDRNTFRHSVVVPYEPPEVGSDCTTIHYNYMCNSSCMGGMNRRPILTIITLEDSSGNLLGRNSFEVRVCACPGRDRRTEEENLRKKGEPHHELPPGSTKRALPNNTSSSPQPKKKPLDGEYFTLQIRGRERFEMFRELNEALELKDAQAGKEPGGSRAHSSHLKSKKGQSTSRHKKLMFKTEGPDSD

As for `CN(C)C(=O)NC1(c2ccccc2)CCN(CCC[C@]2(c3ccc(Cl)c(Cl)c3)CCCN(C(=O)c3ccccc3)C2)CC1`, the AC50 is 5.05 µM (active) in assay [1]; 2.84 µM (active) in assay [2]; 1.64 µM (active) in assay [3]; 4.31 µM (active) in [4]; 4.37 µM (active) in [5]; 4.2 µM (active) in [9]. For the same compound, the AC50 in assay [11] was 6.94 µM (active); in assay [12], 5.21 µM (active); in assay [13], 0.554 µM (active). In addition, the result in assay [6], in [7], in assay [8], in [10] and in assay [14] was inactive.
As for `CC(C)COC(=O)CCCCC(=O)OCC(C)C`, the compound was classed as inactive in assay [1], in [2], in assay [3], in assay [4], in [5] and in assay [6]. Further, the outcome in [7], in [8], in [9], in [10], in [15] and in assay [16] was inactive. Further, the result in assay [11], in [12], in assay [13], in assay [17] and in assay [14] was inactive.
As for `CCCCc1nc2cccnc2n1Cc1ccc(-c2ccccc2-c2nnn[nH]2)cc1`, the compound was classed as inactive in [1], in assay [2], in assay [4], in assay [18], in assay [5] and in [6]. The outcome in assay [7], in assay [8], in [9], in [10], in [11] and in assay [19] was inactive. The AC50 is 100 µM (active) in assay [3], 4.39 µM (active) in assay [12] and 27.4 µM (active) in assay [13].
On to `CCCCOC(=O)CCCCC(=O)OCCCC`, for which the compound was called inactive in assay [1], in assay [2], in assay [3], in assay [4], in [5] and in assay [6]. Further, the result in assay [7], in assay [8], in [9], in [10], in [11] and in assay [12] was inactive. Besides, in assay [13], the call was inactive.
`O=[Si]=O`: the call in assay [1], in assay [2], in assay [3], in assay [4], in assay [5] and in [6] was inactive. Besides, the result in assay [7], in assay [8], in assay [9], in [10], in assay [15] and in assay [16] was inactive. Moreover, the outcome in assay [11], in [12], in assay [13], in [17] and in assay [19] was inactive.
Consider `NC=O`, for which the call in assay [1], in [2], in [3], in assay [4], in assay [5] and in assay [6] was inactive. The result in assay [7], in assay [8], in assay [9], in assay [20], in assay [10] and in assay [15] was inactive. Moreover, the compound was classed as inactive in [16], in [11], in [13], in assay [17] and in assay [19].
Consider `CCCCCCCCCCCCCCCCO`, for which the compound was called inactive in assay [1], in [2], in assay [3], in [4], in [5] and in [6]. Further, the outcome in assay [7], in [8], in assay [9], in assay [10], in assay [16] and in [11] was inactive. Further, the call in [12], in assay [19] and in assay [14] was inactive.
